Assay results published in PubChem BioAssay AID1159580 (chemical genetic matrix, 2015).
Screen size: about 5,500 compounds; about 2,000 (36%) were called active. Roughly 18% stayed inconclusive and do not appear here. Cut-off read from the data, not from the text of the source: active = normalized growth mostly below about 0.91 (no sharp cut-off); inconclusive = no clear call, values can overlap the other calls; inactive = mostly above about 0.92. Some of the results follow.

Assay: chemical genetic growth profiling, strain panel (AID 1159580);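 note: tested at 20 µM; growth read once vehicle control cultures reached saturation at 30 °C; 1 = growth at the plate median or of vehicle wells; lower values mean less growth of the strain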
Conditions: S. cerevisiae deletion strains, growth OD

Measured: normalized growth

O=c1[nH]ccc2c(O)cccc12
inactive: locus YAL013W, strain DEP1, hits give low values 0.996 | locus YAL040C, strain CLN3, hits give low values 0.999 | locus YCL061C, strain MRC1 (second series), hits give low values 0.996 | locus YDR363W, strain ESC2, hits give low values 1.02 | locus YER002W, strain NOP16, hits give low values 0.999 | locus YGR078C, strain PAC10, hits give low values 1 | locus YGR229C, strain SMI1, hits give low values 1.02 | locus YNL175C, strain NOP13, hits give low values 1.01 | locus YNL197C, strain WHI3, hits give low values 1.01 | locus YNL224C, strain SQS1, hits give low values 0.994 | locus YNL322C, strain KRE1, hits give low values 1 | locus YOR083W, strain WHI5 (second series), hits give low values 1.06 | locus YPL241C, strain CIN2, hits give low values 0.99
